“And” between values parts separate entries of the source, which are not always exact repeats. Equal entries are not always repeated. Records with an inconclusive call do not appear. Some structures have more than one record in an assay (separate samples or runs), and their calls can disagree. The source made the active and inactive calls. Unless noted, calls follow the shape of the dose curve; as a rule, active = well fitted curve in the direction sought with a large enough effect in the repeat runs; inconclusive = weak or mixed curves; inactive = no such curve, though single readings can be large; an effect the other way counts as inactive or inconclusive.
Columns and labels:
[1] = target: Progesterone receptor (Homo sapiens) (UniProt P06401); assay: qHTS assay to identify small molecule antagonists of the progesterone receptor (PR) signaling pathway (AID 1346795; active = well fitted inhibition curve with a large enough effect in the signal ratio in the repeat runs, not every such curve was filed as active; the % refers to the signal ratio)
In short: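 Stimulus R5020 at 1 nM final; cells HEK293T PR-UAS-bla; medium with 2% charcoal-stripped FBS; compound exposure 16 hr at 37C, 5% CO2; detection by FRET beta-lactamase substrate, 2 hr, room temperature.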

[2] = qHTS assay to identify small molecule antagonists of the progesterone receptor (PR) signaling pathway - cell viability counter screen (AID 1346798); also: series mostly up to about 92 µM; nearly all actives have a fitted effect of over 50% in size
In short: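 In the same plates used for the beta-lactamase readout, cell viability of compound- and R5020-treated PR-UAS-bla HEK293T cells (16 hr, 37C) was assessed by CellTiter-Glo luminescence.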

[3] = qHTS assay to identify small molecule agonists of the progesterone receptor (PR) signaling pathway - cell viability counter screen (AID 1346799; calls by dose curve; also: nearly all actives have a fitted effect of over 45% in size)
In short: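 Multiplexed viability read: CellTiter-Glo luminescence, 30 min RT, following LiveBLAzer FRET measurement on PR-UAS-bla HEK293T cells exposed to compounds 16 hr.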

[4] = qHTS assay to identify small molecule antagonists of the TGF-beta/Smad signaling pathway - cell viability counter screen (AID 1346824); also: nearly all actives have a fitted effect of over 50% in size
In short: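 Cytotoxicity counter-screen run in the same wells as the beta-lactamase Smad reporter read: CellTiter-Glo luminescence after 30 min at room temperature. HEK 293T SBE-bla cells had 5 hr compound exposure at 37 C with TGF-beta1 (0.25 ng/mL stock).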

[5] = qHTS assay to identify small molecule agonists of the TGF-beta/Smad signaling pathway - cell viability counter screen (AID 1346829); also: top concentration of the series differs between compounds; nearly all actives have a fitted effect of over 45% in size
In short: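 In parallel with the Smad reporter read, viability of HEK 293T cells stably carrying SBE-bla is quantified by ATP luminescence following 5 hr compound treatment.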

[6] = qHTS assay to identify small molecule agonists of the TGF-beta/Smad signaling pathway (AID 1346859; active = well fitted activation curve with a large enough effect in the signal ratio in the repeat runs, not every such curve was filed as active; the % refers to the signal ratio; also: series mostly up to about 77 µM)
In short: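 Screening used HEK 293T SBE-bla cells at 4,000/well. Test agents: 5 hr, 37 C. Detection: FRET substrate, 2 hr RT, then excitation 405 nm with emissions at 460 and 530 nm.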

[7] = target: Thyrotropin-releasing hormone receptor (Homo sapiens) (UniProt P34981); assay: qHTS assay to identify small molecule antagonists of the thyrotropin-releasing hormone receptor (TRHR) signaling pathway (AID 1346877; active = well fitted inhibition curve with a large enough effect in the repeat runs, not every such curve was filed as active; also: potency is read from the fitted curve at half-maximal effect)
In short: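 Antagonism is measured as suppression of the calcium response to 1 nM TRH in TRHR-HEK293 cells that have been dye-loaded for 2 h at 37 °C after overnight plating. Each compound is tested at 15 concentrations in triplicate.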

[8] = target: Thyrotropin-releasing hormone receptor (Homo sapiens) (UniProt P34981); assay: qHTS assay to identify small molecule agonists of the thyrotropin-releasing hormone receptor (TRHR) signaling pathway (AID 1346891; calls by dose curve; also: potency is read from the fitted curve at half-maximal effect; as to activation: series mostly up to about 58 µM)
In short: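 Readout was intracellular calcium fluorescence in TRHR-Hek293 cells. Cells were incubated 18 h, dye-loaded 2 h at 37 °C, and treated with compound in agonist mode.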

[9] = Human pregnane X receptor (PXR) small molecule agonists, qHTS cell viability counter screen (AID 1346977); also: nearly all actives have a fitted effect of over 50% in size; also: potency is read from the fitted curve at half-maximal effect
In short: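 In each well, the PXR reporter HepG2 line was checked for viability: CellTiter-Fluor reagent added 23hr post-dosing, fluorescence read after 1hr incubation at 37C.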

[10] = Caspase-3/7 induction in HepG2 cells by small molecules, qHTS assay (AID 1346978); also: nearly all actives have a fitted effect of over 15% in size; also: potency is read from the fitted curve at half-maximal effect
In short: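 Caspase-3/7 induction was measured by Caspase-Glo 3/7 luminescence (30 min, room temperature) after a 17 hr compound exposure of wild-type HepG2 cells seeded at 2,000 per well and pre-incubated 5 hr.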

[11] = Caspase-3/7 induction in CHO-K1 cells by small molecules, qHTS cell viability counter screen (AID 1346979); also: nearly all actives have a fitted effect of over 35% in size; also: potency is read from the fitted curve at half-maximal effect
In short: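 Following a 5hr settling period, CHO-K1 cells at 1,500 per well received DMSO-dissolved compounds. Cell viability was quantified 16hr later by CellTiter-Fluor fluorescence, measured after 1hr with reagent at 37C.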

[12] = Caspase-3/7 induction in CHO-K1 cells by small molecules, qHTS assay (AID 1346980); also: nearly all actives have a fitted effect of over 15% in size; also: potency is read from the fitted curve at half-maximal effect
In short: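 Luminescent Caspase-Glo 3/7 read (30min, room temperature) quantified apoptosis induction. Cells were wild-type CHO-K1, treated with compound for 17hr at 37 C and 5% CO2.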

[13] = target: Nuclear receptor subfamily 1 group I member 2 (Homo sapiens) (UniProt O75469); assay: Human pregnane X receptor (PXR) small molecule agonists, qHTS assay (AID 1346982); also: nearly all actives have a fitted effect of over 35% in size; also: potency is read from the fitted curve at half-maximal effect
In short: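 Cells: HepG2 stably carrying PXR-Luc. Medium held 5% charcoal-stripped FBS. Compounds in DMSO added after 5 hr plating, incubated 24 hr, then luminescence quantified with ONE-Glo.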

[14] = target: Cytochrome P450 2D6 (Homo sapiens) (UniProt P10635); assay: Cytochrome P450 Family 2 Subfamily D Member 6 (CYP2D6) small molecule antagonists: luciferase reporter qHTS assay (AID 1671196); also: nearly all actives have a fitted effect of over 50% in size; also: potency is read from the fitted curve at half-maximal effect
In short: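 Enzyme and proluciferin substrate were first combined with test chemical for 10 min at room temperature. Adding NADPH regeneration solution started a 1 h reaction, stopped with luciferin detection reagent and read by luminescence 20 min later.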

[15] = target: Cytochrome P450 2C19 (Homo sapiens) (UniProt P33261); assay: Cytochrome P450 Family 2 Subfamily C Member 19 (CYP2C19) small molecule antagonists: luciferase reporter qHTS assay (AID 1671197); also: nearly all actives have a fitted effect of over 65% in size; also: potency is read from the fitted curve at half-maximal effect
In short: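 Compounds were tested on CYP2C19 activity via proluciferin conversion to luciferin. The 37C, 1 h reaction followed NADPH addition; detection reagent stopped it.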

[16] = target: Cytochrome P450 2C9 (Homo sapiens) (UniProt P11712); assay: Cytochrome P450 Family 2 Subfamily C Member 9 (CYP2C9) small molecule antagonists: luciferase reporter qHTS assay (AID 1671198); also: nearly all actives have a fitted effect of over 50% in size; also: potency is read from the fitted curve at half-maximal effect
In short: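 Enzyme-substrate mix preincubated with compound 10 min at room temperature; reaction started with NADPH regeneration solution, 1 h 37C. Luminescent luciferin product read after 20 min detection reagent.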

[17] = target: Progesterone receptor (Homo sapiens) (UniProt P06401); assay: qHTS assay to identify small molecule agonists of the progesterone receptor (PR) signaling pathway (AID 1346784; calls by dose curve; also: nearly all actives have a fitted effect of over 30% in size)
In short: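 Reporter assay, GripTite PR-UAS-bla HEK 293T cells: 16 hr exposure to DMSO-dissolved compounds at 37C, 5% CO2, in steroid-depleted (2% charcoal-stripped FBS) medium; beta-lactamase measured by FRET fluorescence.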

[18] = Caspase-3/7 induction in HepG2 cells by small molecules, qHTS cell viability counter screen (AID 1346981); also: series mostly up to about 92 µM; nearly all actives have a fitted effect of over 30% in size
In short: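 Cell viability is measured as a cytotoxicity counter screen alongside the Caspase-Glo 3/7 readout in identical wells. Wild-type HepG2 cells are treated with test compounds for 16 hr at 37 C before CellTiter-Fluor addition and a 1-hr incubation.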

Measured: Potency

Nuclear receptor subfamily 1 group I member 2 (Homo sapiens), sequence (O75469 whole entry, looked up): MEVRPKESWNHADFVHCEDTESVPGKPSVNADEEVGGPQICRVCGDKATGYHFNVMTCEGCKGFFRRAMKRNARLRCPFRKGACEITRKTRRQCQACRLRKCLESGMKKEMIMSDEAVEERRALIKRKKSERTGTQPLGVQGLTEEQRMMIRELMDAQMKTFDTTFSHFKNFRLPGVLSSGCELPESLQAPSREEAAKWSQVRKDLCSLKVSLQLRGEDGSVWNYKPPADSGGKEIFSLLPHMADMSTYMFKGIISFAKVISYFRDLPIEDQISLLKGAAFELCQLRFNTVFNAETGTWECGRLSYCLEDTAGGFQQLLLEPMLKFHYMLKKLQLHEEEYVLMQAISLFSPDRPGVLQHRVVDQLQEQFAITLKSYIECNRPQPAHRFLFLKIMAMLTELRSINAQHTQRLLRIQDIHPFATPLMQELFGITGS
Cytochrome P450 2C19 (Homo sapiens), sequence (P33261 whole entry, looked up): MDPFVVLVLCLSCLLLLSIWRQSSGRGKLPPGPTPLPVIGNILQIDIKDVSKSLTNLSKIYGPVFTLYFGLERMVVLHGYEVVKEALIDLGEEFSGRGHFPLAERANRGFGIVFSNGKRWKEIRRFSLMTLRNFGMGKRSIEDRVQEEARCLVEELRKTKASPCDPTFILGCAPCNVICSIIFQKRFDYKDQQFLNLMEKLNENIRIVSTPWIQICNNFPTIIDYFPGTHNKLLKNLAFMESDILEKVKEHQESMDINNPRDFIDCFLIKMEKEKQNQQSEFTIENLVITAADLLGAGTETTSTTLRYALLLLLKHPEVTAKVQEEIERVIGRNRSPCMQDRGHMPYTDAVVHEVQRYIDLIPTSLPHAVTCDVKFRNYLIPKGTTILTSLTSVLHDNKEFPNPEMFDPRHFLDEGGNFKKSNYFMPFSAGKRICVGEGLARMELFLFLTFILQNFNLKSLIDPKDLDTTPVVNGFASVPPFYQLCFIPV
Thyrotropin-releasing hormone receptor (Homo sapiens), sequence (P34981 whole entry, looked up): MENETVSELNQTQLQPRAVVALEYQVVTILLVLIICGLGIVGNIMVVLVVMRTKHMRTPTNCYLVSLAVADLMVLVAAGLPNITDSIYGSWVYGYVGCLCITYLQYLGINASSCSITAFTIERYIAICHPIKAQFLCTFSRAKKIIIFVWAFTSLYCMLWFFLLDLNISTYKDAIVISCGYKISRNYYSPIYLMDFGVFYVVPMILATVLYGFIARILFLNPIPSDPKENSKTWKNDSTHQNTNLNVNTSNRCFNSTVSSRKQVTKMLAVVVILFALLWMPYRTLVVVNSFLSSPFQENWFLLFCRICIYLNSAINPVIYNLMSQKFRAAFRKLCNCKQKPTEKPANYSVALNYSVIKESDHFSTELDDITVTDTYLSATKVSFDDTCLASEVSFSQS
Progesterone receptor (Homo sapiens), sequence (P06401 whole entry, looked up): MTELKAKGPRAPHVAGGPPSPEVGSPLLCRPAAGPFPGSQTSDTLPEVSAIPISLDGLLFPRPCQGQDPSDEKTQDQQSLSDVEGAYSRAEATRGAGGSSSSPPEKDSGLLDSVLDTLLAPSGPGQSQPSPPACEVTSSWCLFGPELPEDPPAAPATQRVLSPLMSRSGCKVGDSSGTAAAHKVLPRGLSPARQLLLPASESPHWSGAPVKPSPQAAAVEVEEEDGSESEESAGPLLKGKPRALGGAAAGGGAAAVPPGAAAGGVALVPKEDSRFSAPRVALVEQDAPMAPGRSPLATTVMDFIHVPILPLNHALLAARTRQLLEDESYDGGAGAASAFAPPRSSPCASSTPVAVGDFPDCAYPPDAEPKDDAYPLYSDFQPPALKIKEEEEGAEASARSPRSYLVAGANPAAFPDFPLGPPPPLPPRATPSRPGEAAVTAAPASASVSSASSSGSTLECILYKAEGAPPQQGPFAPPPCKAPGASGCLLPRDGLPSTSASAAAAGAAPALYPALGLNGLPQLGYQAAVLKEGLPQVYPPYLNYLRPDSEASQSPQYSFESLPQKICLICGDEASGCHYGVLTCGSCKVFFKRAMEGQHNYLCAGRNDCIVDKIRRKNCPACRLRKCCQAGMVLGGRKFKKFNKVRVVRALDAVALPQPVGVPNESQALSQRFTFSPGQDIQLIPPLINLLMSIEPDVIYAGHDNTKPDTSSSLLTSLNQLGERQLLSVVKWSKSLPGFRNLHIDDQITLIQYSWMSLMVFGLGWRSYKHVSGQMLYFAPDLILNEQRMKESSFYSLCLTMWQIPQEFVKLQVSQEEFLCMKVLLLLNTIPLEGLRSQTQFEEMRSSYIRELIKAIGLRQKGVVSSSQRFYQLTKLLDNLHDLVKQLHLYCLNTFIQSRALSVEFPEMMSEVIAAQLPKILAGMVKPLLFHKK
Cytochrome P450 2C9 (Homo sapiens), sequence (P11712 whole entry, looked up): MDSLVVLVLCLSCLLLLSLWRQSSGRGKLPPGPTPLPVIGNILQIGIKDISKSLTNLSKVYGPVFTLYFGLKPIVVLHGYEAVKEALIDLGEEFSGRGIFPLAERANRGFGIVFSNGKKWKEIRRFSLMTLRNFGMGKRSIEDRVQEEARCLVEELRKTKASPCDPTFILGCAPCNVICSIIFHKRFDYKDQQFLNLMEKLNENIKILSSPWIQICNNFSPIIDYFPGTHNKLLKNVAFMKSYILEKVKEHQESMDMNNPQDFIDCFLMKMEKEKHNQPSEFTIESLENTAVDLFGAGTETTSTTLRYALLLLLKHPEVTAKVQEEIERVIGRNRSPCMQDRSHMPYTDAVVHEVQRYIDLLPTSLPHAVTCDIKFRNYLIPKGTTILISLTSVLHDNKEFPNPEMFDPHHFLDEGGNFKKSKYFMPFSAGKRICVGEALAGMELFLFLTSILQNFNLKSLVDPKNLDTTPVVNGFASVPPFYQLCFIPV
Cytochrome P450 2D6 (Homo sapiens), sequence (P10635 whole entry, looked up): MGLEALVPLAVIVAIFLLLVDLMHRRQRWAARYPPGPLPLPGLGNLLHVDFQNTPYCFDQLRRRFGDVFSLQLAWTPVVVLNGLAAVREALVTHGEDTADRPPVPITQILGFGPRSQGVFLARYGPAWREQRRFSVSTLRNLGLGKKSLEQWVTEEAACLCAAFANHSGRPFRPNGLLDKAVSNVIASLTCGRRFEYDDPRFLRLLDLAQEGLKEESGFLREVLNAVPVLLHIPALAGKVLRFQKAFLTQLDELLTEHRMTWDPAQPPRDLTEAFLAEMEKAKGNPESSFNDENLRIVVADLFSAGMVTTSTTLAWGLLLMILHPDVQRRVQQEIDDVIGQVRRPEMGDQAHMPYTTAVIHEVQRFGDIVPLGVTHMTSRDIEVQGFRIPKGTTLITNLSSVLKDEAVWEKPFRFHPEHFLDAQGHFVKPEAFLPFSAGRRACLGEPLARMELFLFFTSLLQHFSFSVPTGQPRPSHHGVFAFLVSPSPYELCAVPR

SCCCCCCCCS
not listed: [17] | [18]
inactive: all other assays above

Cc1cc(Nc2ccc(O)cc2)ccc1N
active: [9] 30.5 µM | [11] 27.2 µM | [12] 21.6 µM | [13] 9.64 µM | [16] 5.62 µM
inactive: [17] | [2] | [4] | [5] | [6] | [10]

C(=C/c1ccccc1)/c1ccccc1
not listed: [13] | [14] | [17]
inactive: all other assays above

CCc1c(Br)c(Br)c(Br)c(Br)c1Br
not listed: [13] | [17]
inactive: all other assays above

Nc1ccc2cc3ccc(N)cc3nc2c1
inactive: [17] | [4] | [5] | [16]
71 µM (active) and inactive: [15]
active: [7] 33.8 µM | [8] 15.5 µM and 13.5 µM | [10] 30.6 µM and 29.8 µM | [12] 4.86 µM and 11.9 µM

CCN(CC)CCOC(=O)C1(C2CCCCC2)CCCCC1
active: [13] 8.41 µM
inactive: [17] | [6] | [7] | [8] | [15] | [16]

CN(C)CCCN1c2ccccc2Sc2ccc(C(F)(F)F)cc21
inactive: [17] | [3] | [4] | [5] | [16]
active: [14] 0.617 µM | [15] 4.36 µM

CCCCOC(=O)C(C)CC (configuration not stated)
not listed: [1] | [2] | [12] | [14] | [15]
inactive: all other assays above

C[C@]12CC[C@H]3C(=CCc4cc(O)ccc43)[C@@H]1CCC2=O
active: [11] 61.1 µM | [13] 27.3 µM | [15] 31.7 µM | [16] 35.6 µM
not listed: [1] | [2] | [3] | [10] | [18]
inactive: all other assays above

From PubChem BioAssay (Tox21)
